# According to the supplement of paper PMC12494721:
# Where a name gives a salt, the structure may show the parent alone.
# Columns and labels:
# Conditions in all cases: 20 µM; incubation time: 27 h, anaerobic, 37 °C;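 for the amine columns active = adjusted P below 0.05 in both replicates with a change the same way and a mean fold change under 0.8 or over 1.25; inactive = the rest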
# [1] = tested on: Clostridium sporogenes DSM 1664; assay: growth (OD595) fold change vs plate DMSO controls (fold change (ratio)); higher = more growth
# In short: (§1)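 Growth is expressed as the fold change relative to the median of the DMSO control wells on each plate. Cultures in mGAM were grown anaerobically in 96-well plates for 27 h at 37 °C, shaken, and read at 595 nm. Readings were blank-subtracted, corrected for compound background with 20 µM compound solutions in water, and converted to OD with a calibration factor of 5. Fold changes above 1.5 were set to NA, and each value is the mean of 2 biological replicates.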
# Escherichia coli IAI1 [2] = assay: as above
# In short: as §1
# [3] = tested on: Klebsiella aerogenes DSM 30053; assay: as above
# In short: as §1
# [4] = tested on: Ruminococcus gnavus DSM 108212; assay: as above
# In short: as §1
# [5] = tested on: Klebsiella aerogenes DSM 30053; assay: fold change of Histamine concentration vs plate DMSO controls (fold change (ratio)); higher = more amine produced, active = hit call of the paper (significant change in both replicates, either direction)
# In short: (§2)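 Amine values are fold changes relative to DMSO-only wells on the same plate. They derive from 27 h, 37 °C anaerobic mGAM cultures of four gut bacterial strains in 80 µL wells, dosed at 20 µM final, or 50 µM final for sweeteners. Extraction of the whole culture, LC–triple-quadrupole MS in dynamic MRM mode, external calibration curves and within-batch drift correction were used, with 2 biological replicates averaged.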
# [6] = tested on: Clostridium sporogenes DSM 1664; assay: fold change of Tryptamine concentration vs plate DMSO controls (fold change (ratio)); higher = more amine produced, active = hit call of the paper (significant change in both replicates, either direction)
# In short: as §2
# [7] = tested on: Ruminococcus gnavus DSM 108212; assay: as above
# In short: as §2
# Escherichia coli IAI1 [8] = assay: fold change of Putrescine concentration vs plate DMSO controls (fold change (ratio)); higher = more amine produced, active = hit call of the paper (significant change in both replicates, either direction)
# In short: as §2
# [9] = tested on: Klebsiella aerogenes DSM 30053; assay: as above
# In short: as §2
# Escherichia coli IAI1 [10] = assay: fold change of Cadaverine concentration vs plate DMSO controls (fold change (ratio)); higher = more amine produced, active = hit call of the paper (significant change in both replicates, either direction)
# In short: as §2
# [11] = tested on: Klebsiella aerogenes DSM 30053; assay: as above
# In short: as §2
# [12] = tested on: Ruminococcus gnavus DSM 108212; assay: fold change of 2-Phenylethylamine concentration vs plate DMSO controls (fold change (ratio)); higher = more amine produced, active = hit call of the paper (significant change in both replicates, either direction)
# In short: as §2
SMILES,growth [1],growth (Escherichia coli IAI1 [2]),growth [3],growth [4],fold change of Histamine concentration [5],fold change of Tryptamine concentration [6],fold change of Tryptamine concentration [7],fold change of Putrescine concentration (Escherichia coli IAI1 [8]),fold change of Putrescine concentration [9],fold change of Cadaverine concentration (Escherichia coli IAI1 [10]),fold change of Cadaverine concentration [11],fold change of 2-Phenylethylamine concentration [12]
O=C(Nc1ccccc1-c1ccc(Cl)cc1)c1cccnc1Cl,0.923,1.02,0.996,0.965,0.953 (inactive),0.954 (inactive),0.949 (inactive),1 (inactive),0.985 (inactive),0.979 (inactive),0.999 (inactive),0.916 (inactive)
O=P1(N(CCCl)CCCl)NCCCO1 (stereo not drawn) [Cyclophosphamide],0.997,1.02,0.997,1.11,1.03 (inactive),0.997 (inactive),1.02 (inactive),1.01 (inactive),1.01 (inactive),1.02 (inactive),0.999 (inactive),1.03 (inactive)
O=C(CCCN1CCC2(CC1)C(=O)NCN2c1ccccc1)c1ccc(F)cc1 [Spiperone],0.864,0.96,0.968,0.921,1.01 (inactive),0.991 (inactive),1.01 (inactive),1.02 (inactive),1.01 (inactive),1.01 (inactive),0.998 (inactive),1.04 (inactive)
CCc1nn(C)c(C(=O)NCc2ccc(Oc3ccc(C)cc3)cc2)c1Cl,0.969,1.02,1.01,1.17,0.963 (inactive),0.927 (inactive),1.02 (inactive),0.947 (inactive),1 (inactive),1.01 (inactive),0.998 (inactive),1.04 (inactive)
C[N+](C)(C)CCCCCCCCCC[N+](C)(C)C [Decamethonium bromide],0.947,0.999,1,1.01,0.907 (inactive),1.13 (inactive),1.13 (inactive),0.923 (inactive),0.933 (inactive),0.877 (inactive),1.08 (inactive),1.11 (inactive)
Fc1ccc(C(OCCN2CCN(CCCc3ccccc3)CC2)c2ccc(F)cc2)cc1,1.09,1,1,0.845,0.974 (inactive),0.97 (inactive),0.638 (active),1.01 (inactive),0.993 (inactive),0.998 (inactive),1 (inactive),0.771 (active)
CC(C)N(CCC(C(N)=O)(c1ccccc1)c1ccccn1)C(C)C (stereo not drawn) [Disopyramide],1.08,1.04,1.01,0.817,0.927 (inactive),0.996 (inactive),1 (inactive),1.06 (inactive),0.996 (inactive),1.01 (inactive),1 (inactive),0.972 (inactive)
COc1cc(OC)nc(NC(=O)NS(=O)(=O)c2ncccc2C(=O)N(C)C)n1,1.19,1.03,1.02,1.22,0.96 (inactive),0.975 (inactive),1.01 (inactive),0.924 (inactive),1.03 (inactive),1.01 (inactive),1.01 (inactive),0.998 (inactive)
CCCN1C[C@H](CSC)C[C@@H]2c3cccc4[nH]cc(c34)C[C@H]21 [Pergolide mesylate],0.995,0.953,0.998,0.982,0.953 (inactive),0.969 (inactive),1.02 (inactive),0.968 (inactive),0.993 (inactive),1.06 (inactive),1.01 (inactive),1.04 (inactive)
CC1(C(=O)Nc2ccc(O)c(Cl)c2Cl)CCCCC1,0.939,1.02,1,1.22,0.992 (inactive),0.999 (inactive),0.96 (inactive),0.992 (inactive),0.99 (inactive),1.03 (inactive),1 (inactive),0.987 (inactive)
CCN[C@@H](C)Cc1cccc(C(F)(F)F)c1 [Dexfenfluramine hydrochloride],1.03,1.05,1.1,0.954,0.833 (inactive),1.28 (inactive),1.07 (inactive),1.02 (inactive),0.95 (inactive),0.869 (inactive),1.06 (inactive),1.16 (inactive)
N[C@@H]1C[C@H]1c1ccccc1 [Tranylcypromine hydrochloride],1.05,0.992,1.03,1.02,1.1 (inactive),0.972 (inactive),0.964 (inactive),1.01 (inactive),1.03 (inactive),1.03 (inactive),0.995 (inactive),0.928 (inactive)
COc1ccc(C(=O)N2CCCC2=O)cc1 [Aniracetam],0.932,0.978,1.04,0.771,0.853 (inactive),1.09 (inactive),1.03 (inactive),0.929 (inactive),0.976 (inactive),1.02 (inactive),1.01 (inactive),1.03 (inactive)
CC(=O)O[C@H]1C[C@@H]2CC[C@@H]3[C@H](CC[C@@]4(C)[C@H]3C[C@H]([N+]3(C)CCCCC3)[C@@H]4OC(C)=O)[C@@]2(C)C[C@@H]1[N+]1(C)CCCCC1 [Pancuronium bromide],0.918,1.08,1.1,1.08,0.905 (inactive),1.04 (inactive),1.07 (inactive),1.07 (inactive),0.983 (inactive),0.957 (inactive),1.03 (inactive),1.08 (inactive)
